Test systems include HT29 colon; SNB-19 CNS; U251 CNS; PC-3 prostate; SK-MEL-5 melanoma; UACC-62 melanoma; LOX IMVI melanoma; SK-MEL-28 melanoma; SK-MEL-2 melanoma; EKVX NSCLC; SN12C renal; UO-31 renal; TK-10 renal; A498 renal; CCRF-CEM leukemia; MOLT-4 leukemia; SNB-75 CNS; ACHN renal; CAKI-1 renal.
Common to all, as to experiment: NCI-60 one-dose screen, 48 h (100 = growth as untreated, 0 = no growth, -100 = all killed)
Details in all cases: 10 µM unless noted

The panel holds about 83,000 compounds, 20% with a hit somewhere; the sample as a whole holds those more often.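 Method: cells in 96-well plates; compound added at one concentration; 48 h incubation; percent growth measured; values under 10 scored active.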 Values without a mark were called inactive. Calls of active or inactive are those of the source.

Regarding `[2H]c1nc(Nc2ncc(F)c(-c3cc(F)c4nc(C)n(C(C)C)c4c3)n2)c([2H])c([2H])c1CN1CCN(C([2H])([2H])C([2H])([2H])[2H])CC1`, the growth in the experiment on HT29 colon was 34.6%; with SNB-19 CNS, 65.5%; in the experiment with U251 CNS, 42.2%; in the experiment on PC-3 prostate, 44.2%; with SK-MEL-5 melanoma, 41.8%; in the experiment on UACC-62 melanoma, 73.3%. The growth in the experiment on LOX IMVI melanoma is 39.1%; in the experiment on SK-MEL-28 melanoma, 70.3%; in the experiment on SK-MEL-2 melanoma, 50.1%; with EKVX NSCLC, 51.7%; with SN12C renal, 54.3%; with UO-31 renal it was 23.2%. Further, the growth in the experiment on TK-10 renal was 21.6%; with A498 renal it was 44.3%; in the experiment on CCRF-CEM leukemia it was 35.2%; with MOLT-4 leukemia, 21.1%.
On to `Cc1cc(-c2ccccc2)cc(SC#N)[n+]1[O-]`, for which the growth is 50.6% with HT29 colon; 78.5% with SNB-75 CNS; 41.2% in the experiment on SNB-19 CNS; 24.1% in the experiment with U251 CNS; 38.7% in the experiment with PC-3 prostate; 32.6% with SK-MEL-5 melanoma. In addition, the growth is 28.8% with UACC-62 melanoma; 29.7% with LOX IMVI melanoma; 45.1% in the experiment with SK-MEL-28 melanoma; 49.1% in the experiment with SK-MEL-2 melanoma; 26.2% with EKVX NSCLC; 51.7% in the experiment with SN12C renal. Besides, the growth in the experiment on UO-31 renal is 40.4%; with TK-10 renal it was 55.9%; with A498 renal, 67.7%; with CCRF-CEM leukemia, 6.22% (active); with MOLT-4 leukemia, 10.1%.
Take `C[C@]12CCC(=O)C[C@H]1CC[C@@H]1[C@@H]2CC[C@@]2(C)[C@H]1CC[C@]2(O)C(=O)CO`: the growth in the experiment with HT29 colon was 99.4%; with SNB-75 CNS, 94.4%; in the experiment on SNB-19 CNS, 108%; in the experiment on U251 CNS, 121%; in the experiment on PC-3 prostate, 102%; in the experiment on SK-MEL-5 melanoma, 104%. The growth in the experiment on SK-MEL-28 melanoma is 108%; in the experiment on SK-MEL-2 melanoma, 106%; with EKVX NSCLC, 107%; in the experiment with SN12C renal, 101%; with UO-31 renal it was 91.6%; with ACHN renal it was 96.7%. Further, the growth in the experiment on CAKI-1 renal is 106%; with A498 renal, 97.1%; in the experiment with CCRF-CEM leukemia, 105%; in the experiment on MOLT-4 leukemia, 107%.
Regarding `CN1CCN(C(=O)[C@]23CCC(C)(C)C[C@@H]2C2=CC[C@@H]4[C@@]5(C)Cc6c([nH]c7ccccc67)C(C)(C)[C@@H]5CC[C@@]4(C)[C@]2(C)CC3)CC1`, the growth with HT29 colon is 71.3%; in the experiment with SNB-75 CNS it was 56.6%; with SNB-19 CNS, 91.8%; with U251 CNS it was 78.3%; in the experiment with PC-3 prostate it was 64.8%; in the experiment on SK-MEL-5 melanoma it was 94%. Besides, the growth in the experiment with UACC-62 melanoma was 95.9%; in the experiment with LOX IMVI melanoma, 77.4%; with SK-MEL-28 melanoma it was 89.6%; in the experiment on SK-MEL-2 melanoma, 95.1%; in the experiment with EKVX NSCLC it was 77%; with SN12C renal, 88.1%. Further, the growth with UO-31 renal was 57.7%; with TK-10 renal, 92.4%; in the experiment with ACHN renal, 86.9%; with CAKI-1 renal, 55.2%; with A498 renal, 96.5%; in the experiment on CCRF-CEM leukemia, 71%. Besides, the growth with MOLT-4 leukemia is 63%.
`CCN(CC)S(=O)(=O)c1ccc(O)c(NC(=O)c2[nH]c(C)c(C(C)=O)c2CCc2ccc(Cl)cc2)c1`: the growth in the experiment with HT29 colon is 101%; in the experiment with SNB-75 CNS, 52.1%; in the experiment on SNB-19 CNS it was 47.1%; in the experiment with U251 CNS, 31.1%; in the experiment on PC-3 prostate it was 32.8%; in the experiment with SK-MEL-5 melanoma, -25% (active). In addition, the growth in the experiment on UACC-62 melanoma is 20.2%; in the experiment with LOX IMVI melanoma it was 39.5%; in the experiment with SK-MEL-28 melanoma, 70.9%; in the experiment with EKVX NSCLC, 78%; with SN12C renal, 43%; in the experiment on UO-31 renal it was 23.5%. Moreover, the growth was 53.9% in the experiment with TK-10 renal; 36.2% in the experiment on ACHN renal; 56.8% with CAKI-1 renal; 26% in the experiment on A498 renal; 62% in the experiment on CCRF-CEM leukemia; 28.3% in the experiment with MOLT-4 leukemia.
For the compound `NC(=O)CC1(O)C=C(Br)C(=O)C(Br)=C1`, the growth is 75.8% in the experiment with HT29 colon; 76.4% in the experiment on SNB-75 CNS; 106% with SNB-19 CNS; 95.6% with U251 CNS; 92.7% in the experiment with SK-MEL-5 melanoma; 108% with UACC-62 melanoma. For the same compound, the growth in the experiment with LOX IMVI melanoma was 86.1%; in the experiment with SK-MEL-28 melanoma it was 21.5%; in the experiment on EKVX NSCLC, 91.4%; in the experiment with SN12C renal, 117%; in the experiment with UO-31 renal, -53.6% (active); with TK-10 renal, 17.1%. In addition, the growth was -59.4% (active) in the experiment with ACHN renal, -10.2% (active) in the experiment on CAKI-1 renal, -45% (active) with CCRF-CEM leukemia and -53% (active) with MOLT-4 leukemia.
Turning to `CCCCCCCCc1cc[n+](CC(=O)c2ccc(Br)cc2)cc1`, the growth was -88.9% (active) with HT29 colon; 50.5% in the experiment on SNB-75 CNS; 35.3% in the experiment with SNB-19 CNS; -85.2% (active) with U251 CNS; 10.2% in the experiment on PC-3 prostate; -93.5% (active) with SK-MEL-5 melanoma. In addition, the growth is -84.8% (active) in the experiment with LOX IMVI melanoma; 32.9% with SK-MEL-28 melanoma; 0.325% (active) in the experiment with SK-MEL-2 melanoma; 35.7% with EKVX NSCLC; 8.54% (active) in the experiment with SN12C renal; 38.2% in the experiment with UO-31 renal. Moreover, the growth in the experiment with TK-10 renal was -67.5% (active); in the experiment on ACHN renal, 9.78% (active); with CAKI-1 renal, 41.4%; with A498 renal, 88.8%; in the experiment on CCRF-CEM leukemia it was 0.476% (active).
In the case of `CCNCCNc1cc(C2CCCC2)c(C#N)c2nc3ccccc3n12`, the growth was -9.9% (active) in the experiment with HT29 colon; 36.8% in the experiment with SNB-19 CNS; -19.1% (active) in the experiment with U251 CNS; 39.6% in the experiment with PC-3 prostate; -56.7% (active) in the experiment with SK-MEL-5 melanoma; -81.4% (active) in the experiment on UACC-62 melanoma. Moreover, the growth with LOX IMVI melanoma was -79% (active); in the experiment on SK-MEL-28 melanoma, -63.8% (active); with EKVX NSCLC it was 38%; in the experiment on SN12C renal it was 46.3%; in the experiment on UO-31 renal, -74.9% (active); in the experiment on TK-10 renal it was -24.7% (active). Moreover, the growth in the experiment with ACHN renal was -34.7% (active); with CAKI-1 renal, 39.5%; in the experiment with A498 renal, 75.4%; with CCRF-CEM leukemia, -8.07% (active); in the experiment on MOLT-4 leukemia it was -17.9% (active).
Take `C=C1C(=O)O[C@H]2[C@H]1CC/C(COC(=O)NCc1ccc(Cn3c(=O)sn(CCCCl)c3=O)cc1)=C\CC[C@@]1(C)O[C@@H]21`: the growth in the experiment on HT29 colon is -30.2% (active); with SNB-75 CNS, 70.2%; in the experiment with SNB-19 CNS it was 76.1%; in the experiment on U251 CNS, 57.7%; in the experiment with PC-3 prostate, 67.1%; in the experiment with SK-MEL-5 melanoma, 42.5%. Also, the growth in the experiment on UACC-62 melanoma was 26.8%; with LOX IMVI melanoma, -48.2% (active); in the experiment on SK-MEL-28 melanoma it was 28.1%; in the experiment on SK-MEL-2 melanoma, 49%; in the experiment with EKVX NSCLC, 57.1%; in the experiment with SN12C renal, 18.5%. The growth was 11% with UO-31 renal; -65.2% (active) in the experiment with TK-10 renal; -57.7% (active) with ACHN renal; 27.7% in the experiment on CAKI-1 renal; 104% in the experiment with A498 renal; -38% (active) with CCRF-CEM leukemia. Also, in the experiment on MOLT-4 leukemia, the growth is -31.7% (active).

(Values after PubChem BioAssay (NCI).)
